Reference: PubChem BioAssay
A number with no mark means an inactive call. No rule for the calls is given here.

molecular target: Pantothenate synthetase (Mycobacterium tuberculosis (strain ATCC 25618 / H37Rv)) (UniProt P9WIL5); test: Coupled enzyme confirmation of inhibitors against recombinant Mtb PanC (AID 375); conditions: coupled enzyme assay; at 10 µM, active compounds read high;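 also: 0% = full reaction with vehicle and 100% = no enzyme background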
Sequence (P9WIL5 whole entry, looked up): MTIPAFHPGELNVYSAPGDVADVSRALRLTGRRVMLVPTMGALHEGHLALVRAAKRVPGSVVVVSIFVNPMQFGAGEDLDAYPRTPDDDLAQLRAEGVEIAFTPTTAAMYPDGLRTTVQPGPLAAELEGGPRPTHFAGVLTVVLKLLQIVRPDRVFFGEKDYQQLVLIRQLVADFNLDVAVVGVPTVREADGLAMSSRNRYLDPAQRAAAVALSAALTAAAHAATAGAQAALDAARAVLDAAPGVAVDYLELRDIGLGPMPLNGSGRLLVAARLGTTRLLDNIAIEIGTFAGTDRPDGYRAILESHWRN

| Compound | inhibition [%] |
| --- | --- |
| Cc1nc2sc(C(c3cccs3)N3CCC(C(N)=O)CC3)c(O)n2n1 (stereo not given) | 2 |
| CN(C(=O)c1ccc(S(=O)(=O)NC2CCCC2)cc1)C1CCCCC1 | 5 |
| CCOC(=O)c1cccc(NC(=O)C2CCN(S(=O)(=O)c3cccs3)CC2)c1 | 0 |
| COc1ccccc1NC(=O)CSc1nnnn1-c1ccc2c(c1)OCO2 | 0 |
| Cc1ccc(NC(=O)c2ccccc2F)nc1 | 2 |
